Reference: PubChem BioAssay (NCATS)
Unmarked numbers belong to inactive results. Results filed as inconclusive are left out. Entries that show only a call come without a potency. Activity calls are given as the source filed them. Calls follow the shape of the dose curve; as a rule, active = well fitted curve in the direction sought with a large enough effect; inconclusive = small, poorly fitted or top-dose-only effect, or another doubt; inactive = no such curve, though single readings can be large; an effect the other way counts as inactive or inconclusive.

How the values were obtained:
[1] = target: Glutathione peroxidase 1 (Homo sapiens) (UniProt P07203); assay: Primary qHTS Assay for Inhibitors of Recombinant Selenoprotein Glutathione Peroxidase 1 (GPX1) (AID 1845191); also: nearly all actives have a fitted effect of over 65% in size
Glutathione peroxidase 1 (Homo sapiens), sequence (P07203 whole entry, looked up): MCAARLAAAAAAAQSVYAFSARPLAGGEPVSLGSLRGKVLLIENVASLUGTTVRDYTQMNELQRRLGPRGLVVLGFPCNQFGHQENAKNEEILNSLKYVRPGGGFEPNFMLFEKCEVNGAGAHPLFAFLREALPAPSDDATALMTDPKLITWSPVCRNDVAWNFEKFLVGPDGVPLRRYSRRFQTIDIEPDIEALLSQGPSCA
How it was run: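 NADPH consumption tracked by fluorescence at 340/450 nm between t=0 and t=15 min, room temperature. Final mix: 10 nM GPX1, 100 nM glutathione reductase, 1 mM GSH, 0.5 mM NADPH, 0.5 mM cumene hydroperoxide, 0.01% BSA; 30 min compound–enzyme preincubation.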

[2] = target: Phospholipid hydroperoxide glutathione peroxidase GPX4 (Homo sapiens) (UniProt P36969); assay: Primary qHTS Assay for Inhibitors of Recombinant Selenoprotein Glutathione Peroxidase 4 (GPX4) (AID 1845192); also: nearly all actives have a fitted effect of over 65% in size; as to activity change, negative = inhibition: series mostly up to about 50 µM
Phospholipid hydroperoxide glutathione peroxidase GPX4 (Homo sapiens), sequence (P36969 whole entry, looked up): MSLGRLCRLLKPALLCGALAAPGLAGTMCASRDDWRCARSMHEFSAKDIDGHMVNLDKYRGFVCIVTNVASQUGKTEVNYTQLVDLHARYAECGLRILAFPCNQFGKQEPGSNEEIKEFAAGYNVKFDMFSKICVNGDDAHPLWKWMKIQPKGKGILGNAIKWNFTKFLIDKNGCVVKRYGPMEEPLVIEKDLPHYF
How it was run: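 NADPH consumption followed by fluorescence at 340/450 nm, t=0 and after 15 min at room temperature. Reaction started with cumene hydroperoxide (0.5 mM final) after 30 min compound–GPX4 preincubation; final 200 nM GPX4, 100 nM GR, 1 mM GSH, 0.5 mM NADPH.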

[3] = target: Luciferin 4-monooxygenase (Photinus pyralis) (UniProt P08659); assay: Primary firefly luciferase (FLuc) qHTS assay for identification of artifact compounds. (AID 1845220); also: nearly all actives have a fitted effect of over 60% in size; as to activity change, negative = inhibition: series mostly up to about 54 µM
How it was run: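 Compounds sat 15 min at room temperature with 10 uM luciferin and 10 uM ATP (pH 7.6 Tris acetate). Firefly luciferase (10 nM final) was then added, and luminescence was read 5 min later. Data normalized to no-enzyme and DMSO controls were Hill-fitted.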

[4] = Primary fluorescence-based thiol-reactive (MSTI) qHTS assay for identification of artifact compounds. (AID 1845221); also: nearly all actives have a fitted effect of over 65% in size; also: potency is read from the fitted curve at half-maximal effect;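 as to activity change, negative = thiol reactive: series mostly up to about 54 µM; thiol-reactive compounds lower the probe fluorescence signal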
How it was run: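 In PBS pH 7.4 with 2% DMSO, each compound met 4 uM MSTI for one hour at ambient temperature, shielded from light, before fluorescence detection.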

[5] = system: Nanoluciferase (engineered Oplophorus gracilirostris luciferase); assay: Primary Nanoluciferase (NLuc) qHTS assay for identification of artifact compounds. (AID 1845222); also: series mostly up to about 54 µM
How it was run: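 Luminescence from secreted NLuc (filtered, 1:55-diluted S16 cell medium) read 5 min after Nano-Glo substrate; compounds preincubated 15 min, RT. Hill fits of inhibition normalized to DMSO and no-enzyme.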

[6] = Primary redox qHTS assay for identification of artifact compounds. (AID 1845223)
How it was run: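 Redox-cycling detection via DTT (250 uM final) oxidation coupled to Amplex Red (25 uM)/HRP (250 mU/mL) in HBSS. 15 min preincubation plus 30 min after DTT, room temperature. Ex/Em 525/598 nm; 4-parameter Hill fit against DMSO and 10 uM DA3003.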

Row | Structure (SMILES) | Potency [1] | Potency [2] | Potency [3] | Potency [4] | Potency [5] | Potency [6] | activity change, negative = inhibition [3] | activity change, negative = thiol reactive [4] | activity, negative = inhibition [5] | redox activity (% of DA3003) [6]
1 | CCc1cc(CN2CC(C(=O)O)C2)sc1-c1noc(-c2ccc(Oc3ccccc3)cc2)n1 | inactive | inactive | inactive | inactive | inactive | inactive |  |  |  | 
2 | COc1c2c(c(C)c3c1C(=O)OC3)O[C@@]1(C)CC(O)C(C(C)(C)O)[C@](C)(CCC(=O)O)[C@H]1C2 (stereo partly specified) | inactive | inactive | inactive | inactive | inactive | inactive |  |  |  | 
3 | CC(C)C[C@H](CC(=O)NO)C(=O)N[C@@H](Cc1ccc2ccccc2c1)C(=O)N[C@@H](C)C(=O)NCCN | inactive | inactive | inactive | inactive | inactive | inactive |  |  |  | 
4 | C=C(C)C(=O)O[C@H]1C[C@@](C)(O)C(=O)CC(O)/C(C)=C\[C@H]2OC(=O)C(=C)[C@H]12 (stereo partly specified) | inactive | inactive | inactive | 2930 nM (active) | inactive | inactive |  |  |  | 
5 | C[C@@H]1O[C@@H](O[C@H]2[C@H](O[C@H]3CC[C@@]4(C)C(CC[C@]5(C)C4C=C[C@]46OC[C@@]7(CCC(C)(C)C[C@H]74)[C@@H](O)C[C@]65C)[C@]3(C)CO)O[C@H](CO)[C@@H](O)[C@@H]2O[C@@H]2O[C@H](CO)[C@@H](O[C@@H]3O[C@@H](C)[C@H](O)[C@@H](O)[C@H]3O)[C@H](O)[C@H]2O)[C@H](O)[C@H](O)[C@H]1O (stereo partly specified) | inactive | inactive |  |  |  |  | -4.04% [at 11.6 µM] | 81.1% [at 11.5 µM] | -2% [at 11.6 µM] | 9.95% [at 11.5 µM]
6 | Nc1nc2c(ncn2[C@@H]2O[C@@H]3COP(=O)(O)O[C@H]3[C@H]2O)c(=O)[nH]1 | inactive | inactive | inactive | inactive | inactive | inactive |  |  |  | 
7 | CC1=CC(=O)CC(C)(C)[C@H]1/C=C/C(CO)O[C@@H]1O[C@H](CO)[C@@H](O)[C@H](O)[C@H]1O (stereo partly specified) | inactive | inactive | inactive | 11700 nM (active) | inactive | inactive |  |  |  | 
8 | c1ccc(-c2ncc(CN3CCN(c4ncccn4)CC3)[nH]2)cc1 | inactive | inactive | inactive | inactive | inactive | inactive |  |  |  | 
9 | C[C@H]1CC[C@@]2(OC1)O[C@H]1CC3C4CC[C@H]5C[C@@H](O)[C@H](O)C[C@]5(C)C4=CC(=O)[C@]3(C)[C@H]1[C@@H]2C (stereo partly specified) | inactive | inactive | inactive | inactive | inactive | inactive |  |  |  | 
10 | C=CC1(C)C=C2CCC3C(C)(C)C(O[C@@H]4O[C@@H](CO)[C@H](O)[C@H]4O)CCC3(C)C2CC1O[C@@H]1O[C@H](C)[C@H](O)[C@H](O)[C@H]1O (stereo partly specified) | inactive | inactive | inactive | inactive | inactive | inactive |  |  |  | 
11 | C[C@@H]1C[C@H]2O[C@@H]2/C=C\C=C\C(=O)Cc2c(Cl)c(O)cc(O)c2C(=O)O1 | inactive | inactive |  |  |  |  | -8.64% [at 11.6 µM] | -4.56% [at 11.5 µM] | -2.67% [at 11.6 µM] | 4.19% [at 11.5 µM]
12 | CC1(C)CCCC2(C)C(C(=O)O)=CCC12 (stereo unspecified) | inactive | inactive | inactive | inactive | inactive | inactive |  |  |  | 
13 | C=C1CC23CC1CCC2C12OC(=O)C(C)(CCC1O)C2C3C(=O)O (stereo unspecified) | inactive | inactive | inactive | inactive | inactive | inactive |  |  |  | 
14 | C=C1CCC2C(C)(C(=O)OC)CCCC2(C)C1CCC(C)CC(=O)O (stereo unspecified) | inactive | inactive | inactive | inactive | inactive | inactive |  |  |  | 
15 | COc1cc(O)cc(C)c1C(=O)O[C@H]1[C@@H](OC(C)=O)[C@H](n2ccc(=O)[nH]c2=O)O[C@@H]1CO | inactive | inactive | inactive | inactive | inactive | inactive |  |  |  | 
16 | O=C(O)[C@@H]1C[C@H]2C[C@@H](CCc3nn[nH]n3)CC[C@H]2CN1 | inactive | inactive | inactive | inactive | inactive | inactive |  |  |  | 
17 | CC1=CC(=O)C2(OC3OC(C)C(O)C(OC(=O)/C=C/c4ccccc4)C3O)C=COC(OC3OC(CO)C(O)C(O)C3O)C12 (stereo unspecified) | inactive | inactive | inactive | 1410 nM (active) | inactive | inactive |  |  |  | 
18 | C[C@@H]1C(=O)O[C@H]2[C@H](O)C34[C@H]5C[C@@H](C(C)(C)C)C36[C@@H](OC(=O)[C@@H]6O)O[C@@]4(C(=O)O5)[C@@]12O (stereo partly specified) | inactive | inactive | inactive | inactive | inactive | inactive |  |  |  | 
19 | Cc1ccccc1-n1c([C@H](C)Nc2nc(N)nc3nc[nH]c23)nc2cccc(C)c2c1=O | inactive | inactive | inactive | inactive | inactive | inactive |  |  |  | 
20 | CC1CCC2(C(=O)O)CCC3(C)C(=CCC4C5(C)CCC(OC(=O)/C=C/c6ccccc6)C(C)(C)C5CCC43C)C2C1C (stereo unspecified) | inactive | inactive | inactive | inactive | inactive | inactive |  |  |  | 
21 | C=C1C[C@]23C[C@H]1CC[C@H]2[C@@]12CC[C@H](O)[C@@](C)(C(=O)O1)[C@H]2[C@@H]3C(=O)O | inactive | inactive | inactive | inactive | inactive | inactive |  |  |  | 
